Most compounds without a hit are left out; they make up all but 3.6% or so of the library.
AmpC no deterg: blocks E. coli AmpC beta-lactamase in detergent-free assay; P00811; AmpC nitrocefin hydrolysis, absorbance 480 nm, 0.0001% Triton; Potency, µM (series often up to 57.1 µM), for the others: at the highest dose activity change, negative = inhibition, most hits filed as inhibitors; 330,000 tested, 0.52% active; AID 485341;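 note: plate controls were no compound for no effect and no enzyme for full effect; nearly all actives have a fitted effect of over 20% in size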
Target sequence (P00811 whole entry, looked up): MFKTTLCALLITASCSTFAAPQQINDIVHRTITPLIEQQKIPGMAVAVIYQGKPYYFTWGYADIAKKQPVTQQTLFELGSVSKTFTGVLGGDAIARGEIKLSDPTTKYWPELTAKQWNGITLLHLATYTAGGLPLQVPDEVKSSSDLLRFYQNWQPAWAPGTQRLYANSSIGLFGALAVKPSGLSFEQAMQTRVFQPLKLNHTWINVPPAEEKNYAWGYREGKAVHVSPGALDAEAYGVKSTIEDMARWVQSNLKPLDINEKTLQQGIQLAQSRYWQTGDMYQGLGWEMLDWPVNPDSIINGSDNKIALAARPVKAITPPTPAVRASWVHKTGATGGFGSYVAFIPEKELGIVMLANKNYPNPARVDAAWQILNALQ
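20 mM phosphate pH 7.0 + 0.01% (detergent screen) or 0.0001% Triton X-100; 5.3 nM AmpC reagent; cpd preinc 15 min RT; nitrocefin (800 uM stock) to start; A480 q20 s × 4 min; Activity was normalised to no-enzyme and no-compound control wells.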
Giardia FBPA inh: inhibitors of Giardia lamblia fructose-1,6-bisphosphate aldolase. purified Giardia FBPA. Potency, µM (top dose mostly 59.6 µM), for inactives: at the top dose activity, negative = inhibition, usual class: inhibitors. 290,000 tested, 0.71% active; note: nearly all actives have a fitted effect of over 55% in size
Target sequence (A8B2U2 whole entry, looked up): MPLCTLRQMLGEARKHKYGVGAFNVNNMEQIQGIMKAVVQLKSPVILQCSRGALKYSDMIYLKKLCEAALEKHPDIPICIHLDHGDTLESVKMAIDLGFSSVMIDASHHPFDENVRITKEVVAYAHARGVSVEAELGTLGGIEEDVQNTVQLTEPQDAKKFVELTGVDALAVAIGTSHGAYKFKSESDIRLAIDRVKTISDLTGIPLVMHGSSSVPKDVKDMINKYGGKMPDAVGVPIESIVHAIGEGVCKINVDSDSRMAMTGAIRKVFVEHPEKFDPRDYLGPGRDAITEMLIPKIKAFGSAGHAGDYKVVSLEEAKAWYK
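Giardia FBPA (40 nM reagent) was preincubated 10 min at RT with compound (up to 57.5 uM final), then substrate plus GAPDH/TPI/NAD/arsenate coupling system with diaphorase/resazurin was added; resorufin fluorescence (525/598 nm) was read after 20 min.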
Sm TGR inh: inhibitors of Schistosoma mansoni thioredoxin glutathione reductase; Q962Y6; purified TGR, DTNB reduction, TNB absorbance 405 nm; Potency, µM (doses to about 114 µM), without a hit: at the top dose activity change, negative = inhibition, most hits filed as inhibitors; AID 485364; 360,000 tested, 3% active; note: nearly all actives have a fitted effect of over 60% in size
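TGR 20 nM + NADPH 100 uM (dispensed conc.), cpd preinc 15 min RT; start with NADPH (500 uM addition) then DTNB (15 mM addition). Kinetic TNB absorbance, 405 nm filter. Four-parameter Hill fit across titration.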
AmpC inh detg: AmpC beta-lactamase inhibition with detergent present; AID 485294; P00811; AmpC hydrolysis of nitrocefin, absorbance 480 nm, 0.01% Triton; 370,000 tested, 0.041% active; Potency, µM (titrated, usually from 114 µM), for inactives: at the highest dose activity change, negative = inhibition, usual class: inhibitors;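 note: 0% = no-compound wells and -100% = no-enzyme wells; nearly all actives have a fitted effect of over 25% in size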
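20 mM phosphate pH 7.0 + 0.01% (detergent screen) or 0.0001% Triton X-100; 5.3 nM AmpC reagent; cpd preinc 15 min RT; nitrocefin (800 uM stock) to start; A480 q20 s × 4 min; Activity was normalised to no-enzyme and no-compound control wells.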
An asterisk follows results filed as active; [ ] = another dose, or the depositor's remark. Calls come from the whole dose curve; as a rule, active = well fitted curve in the direction sought with a large enough effect; inconclusive = small, poorly fitted or top-dose-only effect, or another doubt; inactive = no such curve, though single readings can be large; an effect the other way counts as inactive or inconclusive. Unless noted, % is set by controls: 0 for no effect and ±100 for the full control effect; potency is the fitted concentration of half-maximal effect.

Results for O=C(Nc1ccc2nc(-c3ccc(Br)o3)[nH]c2c1)c1cccs1 ?
AmpC no deterg: -31%; Giardia FBPA inh: -17%; Sm TGR inh: 25µM*; AmpC inh detg: -11%

What do the screens show for `O=C(NC(=S)NCc1ccccc1)c1ccc2c(c1)OCO2`?
AmpC no deterg: -35%; Giardia FBPA inh: -4%; Sm TGR inh: 40µM*; AmpC inh detg: inconclusive

Results for Cc1ccc(NC(=O)COC(=O)COc2cccc3c2OC(C)(C)C3)cc1S(=O)(=O)N1CCOCC1 ?
AmpC no deterg: 152%; Sm TGR inh: -4%; AmpC inh detg: inconclusive

How did COC(=O)Nc1ccc(N=C(N)N[N+](=O)[O-])cc1 do in these assays?
AmpC no deterg: -13%; Giardia FBPA inh: 1%; Sm TGR inh: 1%; AmpC inh detg: 6%

How did CCOc1ccc(NC(=O)CN(C)C(=O)c2cc([N+](=O)[O-])ccc2N2CCOCC2)cc1OCC do in these assays?
AmpC no deterg: 57%; Sm TGR inh: 9%; AmpC inh detg: -15%

What do the screens show for `COc1ccc(NC(=O)CSc2ccc(-c3ccco3)nn2)cc1`?
AmpC no deterg: -34%; Sm TGR inh: 14µM*; AmpC inh detg: -5%

Results for Cc1cc(=O)n2c3c(sc2n1)C(=O)N(Cc1ccccc1)C3=O ?
AmpC no deterg: -22%; Giardia FBPA inh: -2%; Sm TGR inh: 1.1µM*; AmpC inh detg: -10%

How did O=C(O)c1ccnc(C(=O)O)c1 do in these assays?
AmpC no deterg: 0%; Giardia FBPA inh: 1.8µM*; Sm TGR inh: 18%; AmpC inh detg: -14%

Results for Cc1oc(-c2ccc(Cl)cc2)nc1CS(=O)CC(=O)NCCc1ccccc1 (stereo unspecified) ?
Sm TGR inh: 22µM*; AmpC inh detg: 18%

Results for O=[N+]([O-])c1c(Nc2ccccc2O)ccc2nonc12 ?
AmpC no deterg: -30%; Giardia FBPA inh: inconclusive; Sm TGR inh: 5%; AmpC inh detg: inconclusive

What do the screens show for `Nc1cccc(Oc2cnccn2)c1`?
AmpC no deterg: -15%; Giardia FBPA inh: 4%; Sm TGR inh: 31%; AmpC inh detg: -10%

What do the screens show for `Cc1[nH]c2ccccc2c1C(C[N+](=O)[O-])c1cccc(O)c1` (stereo unspecified)?
AmpC no deterg: -42%; Giardia FBPA inh: -2%; Sm TGR inh: -10%; AmpC inh detg: -9%

How did CCCN(Cc1cc2cc(OC)ccc2[nH]c1=O)C(=O)c1ccco1 do in these assays?
AmpC no deterg: -19%; Giardia FBPA inh: 1%; Sm TGR inh: 40µM*; AmpC inh detg: 2%

Results for CC(C)=CCc1c(O)ccc2c1OC(c1ccc(O)c(O)c1)CC2=O (stereo unspecified) ?
AmpC no deterg: -53%; Giardia FBPA inh: -17%; Sm TGR inh: 56µM*; AmpC inh detg: 3%

How did Cc1ccc(CNC(=O)CSc2ccc(-c3ccco3)nn2)cc1 do in these assays?
AmpC no deterg: -23%; Giardia FBPA inh: -5%; Sm TGR inh: inconclusive; AmpC inh detg: -9%

Results for Cc1ccc(/C=N/Nc2ccc3ccccc3n2)o1 ?
AmpC no deterg: -1%; Giardia FBPA inh: -21%; Sm TGR inh: -34%; AmpC inh detg: 2%

Results for COc1ccc(C(=O)NC2CCc3ccccc32)cc1OC1CCN(C(C)=O)CC1 (stereo unspecified) ?
AmpC no deterg: -15%; Sm TGR inh: -3%; AmpC inh detg: -4%

How did Cc1ccc(C(=O)N[C@@H](C)CN2C3=NC[C@H](C)N3C[C@H]2Cc2ccc(O)cc2)cc1Br do in these assays?
AmpC no deterg: -16%; Giardia FBPA inh: 1%; Sm TGR inh: 50µM*; AmpC inh detg: 5%

What do the screens show for `C=CCc1ccccc1OC[C@H](O)CNC(C)C`?
Giardia FBPA inh: -6%[21.7 µM]

Results for CCN(CC)C(=O)CC(c1ccc(F)cc1)c1ccco1 (stereo unspecified) ?
AmpC no deterg: 56%; Giardia FBPA inh: 0%; Sm TGR inh: 28µM*; AmpC inh detg: 0%

What do the screens show for `Cc1c([N+](=O)[O-])c2ccc(O)cc2n1-c1ccccc1`?
AmpC no deterg: -21%; Giardia FBPA inh: -4%; Sm TGR inh: -14%; AmpC inh detg: -1%

Results for O=C(COC(=O)c1c[nH]c(=O)[nH]c1=O)Nc1ccccc1Br ?
AmpC no deterg: -11%; Giardia FBPA inh: 1%; Sm TGR inh: 12%; AmpC inh detg: 8%

What do the screens show for `CCN(CC)c1ccc(NC2CC(=O)N(CCc3ccc(OC)cc3)C2=O)cc1` (stereo unspecified)?
AmpC no deterg: -26%; Giardia FBPA inh: inconclusive; Sm TGR inh: 10µM*; AmpC inh detg: 4%

Results for CC(Oc1ccccc1)C(=O)N1CCC2(CC1)CC(=O)c1ccccc1O2 (stereo unspecified) ?
AmpC no deterg: 75%; Sm TGR inh: -1%; AmpC inh detg: 2%

What do the screens show for `CCc1nc2nc(C)c(NS(=O)(=O)c3ccc(C)c(C)c3)c(=O)n2[nH]1`?
AmpC no deterg: -6%; Giardia FBPA inh: -23%; Sm TGR inh: 0%; AmpC inh detg: -2%

How did CCC(=O)NC(c1ccco1)c1cc(Br)c2cccnc2c1O (stereo unspecified) do in these assays?
AmpC no deterg: -1%; Sm TGR inh: 35µM*; AmpC inh detg: inconclusive

Results for OCCNC(=S)Nc1cccc(Cl)c1Cl ?
AmpC no deterg: -7%; Giardia FBPA inh: -3%; Sm TGR inh: -4%; AmpC inh detg: -6%

What do the screens show for `CCN(c1ccc(OC)cc1)S(=O)(=O)c1nnc(NC(=O)c2ccc(C)cc2)s1`?
AmpC no deterg: -40%; Sm TGR inh: -27%; AmpC inh detg: 3%

What do the screens show for `COc1ccc(-c2cc(C(F)F)n3ncc(C(=O)N4CCCCC4)c3n2)cc1`?
AmpC no deterg: 84%; Giardia FBPA inh: 4%; Sm TGR inh: 2%; AmpC inh detg: -1%

Results for Cc1ccccc1NC(=O)CSc1nc(-c2ccco2)nc2cc(=O)[nH]n12 ?
Sm TGR inh: 40µM*; AmpC inh detg: -1%

How did CNc1ccc(Br)cc(C(=O)/C=C/c2ccc(Cl)cc2Cl)c1=O do in these assays?
AmpC no deterg: -53%; Giardia FBPA inh: inconclusive; Sm TGR inh: 3.5µM*; AmpC inh detg: 7%

Results for Cc1ccc(NC(=O)Cn2cccc2)cc1Cl ?
AmpC no deterg: -24%; Giardia FBPA inh: 1%; Sm TGR inh: 32µM*; AmpC inh detg: -7%

How did Cc1ccc(N2C(=O)C(CC(=O)Nc3cccc(F)c3)N(C3CC3)C2=O)cc1 (stereo unspecified) do in these assays?
AmpC no deterg: -11%; Giardia FBPA inh: 5%; Sm TGR inh: 50µM*; AmpC inh detg: 2%

What do the screens show for `Cc1cc(C)cc(OCCOc2cccc(C=C3C(=O)NC(=O)NC3=O)c2)c1`?
AmpC no deterg: -28%; Giardia FBPA inh: -8%; Sm TGR inh: 32µM*; AmpC inh detg: 0%

Source: PubChem BioAssay
